52 compounds from PubChem BioAssay AID1851 (National Center for Advancing Translational Sciences (NCATS), 2009) can be followed below.

Screen size: about 16,000 compounds; about 5,100 (32%) were called active. Roughly 25% stayed inconclusive and do not appear here. Calls come from the whole dose curve; as a rule, active = well fitted curve in the direction sought with a large enough effect; inconclusive = small, poorly fitted or top-dose-only effect, or effect the other way; inactive = no such curve, though single readings can be large or run the other way. The list shows a part of the results.

In general, AC50 refers to the midpoint of the concentration-response curve, whichever way the signal moves.
% is set by controls: 0 for no effect and ±100 for the full control effect.

For this assay, the target named is Cytochrome P450 3A4 (Homo sapiens) (UniProt P08684). In words: Cytochrome panel assay with activity outcomes. The conditions noted are these: recombinant CYP, pro-luciferin dealkylation, luminescence, p450-cyp3a4; series mostly up to 57.1 µM.
Sequence of Cytochrome P450 3A4 (Homo sapiens) (P08684 whole entry, looked up): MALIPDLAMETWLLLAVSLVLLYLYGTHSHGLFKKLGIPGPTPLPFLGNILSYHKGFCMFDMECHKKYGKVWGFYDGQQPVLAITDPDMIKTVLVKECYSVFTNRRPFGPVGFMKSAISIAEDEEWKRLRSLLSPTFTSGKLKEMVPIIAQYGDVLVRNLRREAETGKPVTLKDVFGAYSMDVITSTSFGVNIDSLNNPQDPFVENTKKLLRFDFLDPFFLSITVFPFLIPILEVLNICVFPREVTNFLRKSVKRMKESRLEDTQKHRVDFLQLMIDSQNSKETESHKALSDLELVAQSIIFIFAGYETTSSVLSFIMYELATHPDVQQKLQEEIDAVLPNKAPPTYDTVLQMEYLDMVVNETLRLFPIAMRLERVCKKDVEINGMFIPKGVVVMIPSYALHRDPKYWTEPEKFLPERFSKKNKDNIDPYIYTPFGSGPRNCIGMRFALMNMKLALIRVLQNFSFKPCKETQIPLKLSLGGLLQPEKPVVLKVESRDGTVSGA
As to `N[C@@H](CSS(=O)(=O)O)C(=O)O`, the AC50 entry was “inactive”. On to `COc1cccc(-c2ccc3ncnc(Nc4ccccc4)c3c2)c1`, for which the AC50 was 10 µM (active). The same measure, in the same setting: the result for `O=S(=O)(c1ccccc1)N1CCC[C@@]2(CCN(c3cccc(-c4ccccc4)c3)C2)C1` reads 12.6 µM (active). As for `CN(C(=O)COc1cccc(Br)c1)C1CCS(=O)(=O)C1` (configuration not stated), the AC50 result was “inactive”. As for `O=c1c(-c2nnc(SCc3ccc(Cl)c(Cl)c3)o2)cccn1Cc1ccccc1`, the AC50 was 20 µM (active). Take `COc1ccc2[nH]cc(CCNc3ncncc3-c3ccccc3C(F)(F)F)c2c1`: the AC50 was 0.251 µM (active). Still for that read-out and setting: as for `COC(=O)c1cc2c(ccn2-c2ccc(F)cc2)n1CC(C)C`, the entry is “inactive”. On to `N#CCCn1c(=O)cnc2cnc(Oc3ccccc3)nc21`, for which the AC50 entry was “inactive”.

Turning to `O=C(NCCc1c[nH]c2ccccc12)C1CCN(c2nnc(N3CCCC3=O)s2)CC1`, the AC50 was 8.91 µM (active). Turning to `CCOC(=O)c1c(NC(=O)CCc2ccc(CC)o2)sc(C)c1C`, the AC50 was 12.6 µM (active). Still for that read-out and setting: the result for `COCC(=O)N1CCC2(CC1)CN(C(=O)Nc1cccc(C#N)c1)C2` reads “inactive”. On to `Cc1ccc(C(C)C)n1C(=O)OC(C)(C)C`, for which the activity, negative = inhibition was -18.1% [at 11.4 µM] (inactive). On to `Cc1cc(Cl)ccc1OC(C)C(=O)Nc1ccc(S(=O)(=O)Nc2cnc3ccccc3n2)cc1` (configuration not stated), for which the activity, negative = inhibition was -1.77% [at 2.29 µM] (inactive). On the same count and under the same terms, the result for `CO/N=C\[C@@H](NS(=O)(=O)c1ccc(C)cc1)[C@H](C)/C=C\CC(=O)OC` reads -67.3% [at 11.4 µM] (inactive); that for `CSc1ccc(NC(=O)Nc2cc(C)ccn2)cc1`, -14.7% [at 11.4 µM] (inactive).

As to `CN(Cc1ccccc1)C(=O)CC(c1ccccc1)c1cc(Cl)ccc1O` (configuration not stated), the AC50 is 14.1 µM (active). Same read-out and setting: the result for `CCn1c(COc2ccccc2)nnc1SCC(=O)Nc1cc(OC)ccc1OC` reads 10 µM (active). As to `Cc1cc(Cl)nc(NC(=O)CSc2ccc(Cl)cc2)n1`, the activity, negative = inhibition is -7.2% [at 11.4 µM] (inactive). For the compound `COc1ccc(CCCC(=O)NC2CCCCC2)cc1`, the concentration at half-maximal activity (AC50) was 20 µM (active). Still for that read-out and setting: as for `Oc1cc2c(cc1O)[C@H](c1ccccc1)CNCC2`, the entry is “inactive”. `CCOc1ccc2nc3cc(N=Nc4ccc(N)nc4N)ccc3c(N)c2c1`: the activity, negative = inhibition is -19% [at 11.4 µM] (inactive). Consider `COCC(C)NCc1cccc(C)c1` (configuration not stated), for which the AC50 entry was “inactive”. As to `C[C@]1(O)CC[C@H]2[C@H]3CC=C4N5CCN=C5CC[C@@]4(C)[C@H]3CC[C@@]21C`, the activity, negative = inhibition is -12.7% [at 11.4 µM] (inactive). `COc1cc2nc(SCc3ccc(Cl)cc3Cl)n(Cc3cccs3)c(=N)c2cc1OC`: the AC50 is 2 µM (active). The same measure, in the same setting: the result for `O=C(Nc1nnc(SCc2ccc(Cl)cc2Cl)s1)C1COc2ccccc2O1` (configuration not stated) reads 4.47 µM (active). `COc1ccccc1CN1CCCC2(CCN(S(C)(=O)=O)CC2)C1`: the AC50 entry is “inactive”. With `COc1ccccc1NC(=O)C1=C(C)Nc2nc(-c3ccc(N(C)C)cc3)nn2C1c1ccncc1` (configuration not stated), the concentration at half-maximal activity (AC50) was 1.26 µM (active). Same read-out and setting: the result for `COCC(=O)N1CCC2(CCCN(C(=O)Nc3cccc(C#N)c3)C2)CC1` reads “inactive”. As for `c1ccc(CCc2cccnc2)nc1`, the activity, negative = inhibition is -27.8% [at 11.4 µM] (inactive).

For the compound `Cc1cc(F)ccc1S(=O)(=O)Nc1ccccc1C(=O)Nc1ccccc1N1CCOCC1`, the AC50 was 0.891 µM (active). On the same count and under the same terms, as for `COc1ccc(O[C@H]2C=C[C@@H](c3ccccc3)O[C@@H]2CO/N=C(\C)CCN2CCCCc3nc(C)c(C)cc32)cc1`, the figure is 3.98 µM (active).

For `COc1cccc(Nc2nc(-c3ccc(O)cc3)cs2)c1`, the half-maximal activity concentration (AC50) is 7.08 µM (active).

With `NNS(=O)(=O)c1cc(C(=O)O)cc(C(=O)O)c1`, the activity, negative = inhibition was -6.08% [at 11.4 µM] (inactive).

`COC(=O)C/C=C\[C@@H](C)[C@@H](/C=N\O[C@@H](C)CN1CCCc2nc(C)c(C)cc21)NS(=O)(=O)c1ccc(C)cc1`: the activity, negative = inhibition is -80.9% [at 11.4 µM] (inactive). Turning to `Cc1cc(N)n2ncc(-c3ccc(Cl)cc3)c2n1`, the AC50 is 15.8 µM (active). In the case of `c1cncc(CNc2ncncc2-c2ccc3c(c2)OCO3)c1`, the AC50 is 0.398 µM (active). Consider `O=C(Nc1ccc2oc(=O)c(C(=O)O)cc2c1)Oc1ccccc1`, for which the activity, negative = inhibition was -5.24% [at 11.4 µM] (inactive). Take `CCC[C@H](Sc1nc(N)nc2nc[nH]c12)C(=O)O`: the activity, negative = inhibition is -4.34% [at 11.4 µM] (inactive). On to `Clc1ccc(Sc2ccc(/C=N/n3cnnc3)o2)cc1`, for which the AC50 is 1.12 µM (active). Regarding `CC(=O)Nc1ccc(OCC(O)Cn2cnc3ccccc32)cc1` (configuration not stated), the AC50 was 14.1 µM (active).

For the compound `Cn1c(=O)c2c(nc(N/N=C\c3ccccc3C(=O)O)n2C)n(C)c1=O`, the activity, negative = inhibition is 5.51% [at 11.4 µM] (inactive). For `COC(=O)C1C(O)=C(C=NCc2ccccc2)C(=O)CC1(C)C` (configuration not stated), the AC50 entry was “inactive”.

For `CC(=O)OC[C@@H]1O[C@H](C/C=N\O[C@@H]2O[C@H](COC(C)=O)[C@@H](OC(C)=O)[C@H](OC(C)=O)[C@H]2OC(C)=O)C=C[C@@H]1OC(C)=O`, the activity, negative = inhibition is -25.4% [at 11.4 µM] (inactive). With `CCOC(=O)CCN1C(=O)[C@H]2[C@H]3[C@H](O)[C@H](O)C/C(=N/O[C@@H]4O[C@@H](COC(C)=O)[C@@H](OC(C)=O)[C@@H](OC(C)=O)[C@H]4OC(C)=O)[C@H]3CC[C@@H]2C1=O`, the activity, negative = inhibition was -10.4% [at 11.4 µM] (inactive). As to `OCCNc1nc(NCCC2=CCCCC2)nc(N2CCOCC2)n1`, the AC50 result is “inactive”. The same measure, in the same setting: as for `CCOC(=O)C1=C(COc2ccc(F)cc2Cl)NC(=O)NC1c1cc(C)ccc1C` (configuration not stated), the figure is 6.31 µM (active). On the same count and under the same terms, the result for `Cn1cccc1C(=O)N1CCC[C@@]2(CCN(c3cccc(-c4ccccc4)c3)C2)C1` reads 7.94 µM (active).

Turning to `Cc1noc(C)c1-c1ccc2ncnc(NCCN3CCOCC3)c2c1`, the AC50 is 12.6 µM (active). Take `O=C(O)[C@H]1CCCC[C@@H]1C(=O)Nc1nc2ccccc2[nH]1`: the activity, negative = inhibition is -6.18% [at 11.4 µM] (inactive).

In the case of `CCCOc1ccccc1-c1nc2n[nH]nc2c(=O)[nH]1`, the AC50 result was “inactive”. With `Cc1ccc(NC(=O)CSc2nnc(-c3ccncc3)o2)cc1`, the activity, negative = inhibition is -3.56% [at 2.29 µM] (inactive). In the case of `CCn1c2ccccc2c2cc(/C=N/n3cn[nH]c3=S)ccc21`, the AC50 is 7.08 µM (active).
